A short description of experiment [1]: Primary qHTS for inhibitors of nuclear receptor binding SET domain protein 2 (NSD2) in an RCH-ACV wild type WT cells (2C) (AID 1645877). Further: nearly all actives have a fitted effect of over 70% in size. Further: potency means the concentration at half of the fitted maximal effect. Background: In qHTS, concentration-response curves come from the screen itself.
The target in experiment [2] is Phospholipid hydroperoxide glutathione peroxidase GPX4 (Homo sapiens) (UniProt P36969). Description: Primary qHTS Assay for Inhibitors of Recombinant Selenoprotein Glutathione Peroxidase 4 (GPX4) (AID 1845192). Further: nearly all actives have a fitted effect of over 65% in size. Further: potency means the concentration at half of the fitted maximal effect. Conditions: outcome: dose series up to 50 µM unless noted. In a few lines:
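Steps: GPX4 plus compound, 30 min RT; add GR/GSH/NADPH master mix; start with cumene hydroperoxide; read 340/450 nm fluorescence at 0 and 15 min. Finals were 200 nM GPX4, 1 mM GSH, 0.5 mM CHP, 0.5 mM NADPH, 100 nM GR.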

Experiment [3] in a line: qHTS drug screen for cell cycle checkpoint inhibitors in PARPi-resistant BRCA-mutant ovarian cancer cell lines. (AID 1963452; calls by dose curve; further: potency means the concentration at half of the fitted maximal effect). The settings on record: PEO1/OlaR viability, CellTiter-Glo luminescence, 96 h; for Z-AUC: stronger effect = lower value. In a few lines:
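PEO1, PEO4 and PEO1/OlaR ovarian cancer cells, 600 per well, exposed 96 h at 37C to a dilution series. Viability read by CellTiter-Glo luminescence, normalized to DMSO and empty wells; activity summarized as Z-AUC.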

A short description of experiment [4]: Primary qHTS for inhibitors of nuclear receptor binding SET domain protein 2 (NSD2) in an isogenic RCH-ACV NSD2 p.E1099K mutant (9B) (AID 1645876). Further: nearly all actives have a fitted effect of over 70% in size. Further: potency means the concentration at half of the fitted maximal effect.
Experiment [5] concerns the target Glutathione peroxidase 1 (Homo sapiens) (UniProt P07203). Briefly: Primary qHTS Assay for Inhibitors of Recombinant Selenoprotein Glutathione Peroxidase 1 (GPX1) (AID 1845191). Further: nearly all actives have a fitted effect of over 65% in size. The essentials:
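GR-coupled readout: NADPH consumption tracked by fluorescence, ex 340/em 450 nm, at t=0 and after 15 min at RT. Final mix 10 nM GPX1, 1 mM GSH, 0.5 mM CHP, 0.5 mM NADPH, 100 nM GR, 0.01% BSA, following 30 min enzyme–compound preincubation.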

Experiment [6] can be described thus: Viability counterscreen for antagonist of constitutive androstane receptor (CAR) against the NCATS DSHEA and TCM libraries (AID 1794837).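 Further: compound exposure lasted 24 h before viability reading; 0% is about no effect.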 In a few lines:
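Fluorescence from CellTiter-Fluor reports live-cell protease activity in HepG2-CYP2B6-hCAR cells treated for 24 h with substances alongside 48 uM CITCO.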
For orientation: The purpose of a counterscreen is to sort out artefacts and off-target activity.

Experiment [7] concerns the target Nuclear receptor subfamily 1 group I member 3 (Homo sapiens) (UniProt Q14994). Description: Primary qHTS for agonist of constitutive androstane receptor (CAR) against the NCATS DSHEA and TCM libraries (AID 1794839).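 Further: HepG2 cells expressing human CAR with a CYP2B6 reporter plus PK11195 antagonist; luciferase reporter luminescence read with ONE-Glo; 0% is about no effect.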 In a few lines:
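Cells stably carrying hCAR and a CYP2B6 reporter (HepG2 background) are seeded and allowed 5 h to adhere. Substances at multiple concentrations are added alongside 0.75 µM PK11195, and luciferase signal is measured after 24 h.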

Experiment [8] in a line: HepG2 viability counterscreen (readout 2: ATP content) against the NCATS DSHEA and TCM libraries (AID 1794840).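 Further: HepG2 cells exposed to substances for about 24 h; 0% is about no effect.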 The essentials:
(§1)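 Cytotoxicity was assessed in HepG2 cells plated at 1,000 cells/well and exposed for about 24 hours to a concentration series. Protease activity and ATP content were measured sequentially in each well.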

The nature of experiment [9]: HepG2 viability counterscreen (readout 1: protease activity) against the NCATS DSHEA and TCM libraries (AID 1794841).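 Further: cells exposed to compounds for about 24 h before the protease read; 0% is about no effect.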 The essentials:
as §1

Experiment [10] has as its target Cytochrome P450 2D6 (Homo sapiens) (UniProt P10635). Briefly: qHTS for inhibitors of CYP2D6 against the NCATS DSHEA and TCM libraries (AID 1919972). Further: on the % scale 0 is the no-effect control and ±100 the full control effect. The essentials:
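CYP2D6 enzyme with pro-luciferin substrate in manufacturer buffer (typically 100 mM KPO4), preincubated 15 min RT with substances (most at 19.5 nM upward); NADPH regeneration system (1x) started 30–45 min RT reaction; P450-Glo luminescence read after 30 min; quinidine as intraplate control.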

The target in experiment [11] is Cytochrome P450 2C9 (Homo sapiens) (UniProt P11712). Briefly: qHTS for inhibitors of CYP2C9 against the NCATS DSHEA and TCM libraries (AID 1919973).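 Further: luminogenic pro-luciferin CYP2C9 substrate turned into luciferin with NADPH regeneration; series mostly up to about 34 µM; on the % scale 0 is the no-effect control and ±100 the full control effect.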 In a few lines:
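Each CYP isoform and its pro-luciferin substrate, at isoform-specific final concentrations, were preincubated 15 min at RT with substances. NADPH regeneration solution (1x) started a 30-45 min reaction, and P450-Glo luminescence was read.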

In experiment [12] the target is Cytochrome P450 1A2 (Homo sapiens) (UniProt P05177). Briefly: qHTS for inhibitors of CYPIA2 against the NCATS DSHEA and TCM libraries (AID 1919976). Further: potency means the concentration at half of the fitted maximal effect. The settings on record: recombinant CYP1A2 enzyme activity, luminescence. In a few lines: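 Reaction started with 1x NADPH regeneration solution and run 30-45 min, room temperature, protected from light, after compounds sat 15 min with CYP1A2 and pro-luciferin substrate. P450-Glo detection gave luminescence; furafylline served as control.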

Experiment [13] is described as follows: Dual reporter qHTS for agonist of Pregnane X Receptor (hPXR) against the NCATS DSHEA and TCM libraries: Fluorescence readout (AID 1920058). Further: 0% is about no effect. The essentials:
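Viability readout (CellTiter-Fluor, 405/540 nm, 1 h) from agonist-mode PXR dual reporter in hPXR-Luc HepG2 cells. Substances ~24 h, 37 °C, 5% CO2; rifampicin reference, tetraoctyl ammonium bromide cytotoxic control.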

Experiment [14] has as its target Nuclear receptor subfamily 1 group I member 2 (Homo sapiens) (UniProt O75469). Briefly: Dual reporter qHTS for antagonist of Pregnane X Receptor (hPXR) against the NCATS DSHEA and TCM libraries: Luminescence Readout (AID 1920060).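 Further: HepG2 cells carrying hPXR luciferase reporter stimulated with rifampicin at 2 µM; 0% is about no effect.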 The essentials:
(§2)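 HepG2 hPXR-Luc, 2000 cells/well, charcoal-stripped FBS medium; 5 h attach; RIF 2 uM final; 24 h 37C/5% CO2; CellTiter-Fluor 1 h, fluor 405/540; ONE-Glo 30 min RT, lum.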

Experiment [15] can be described thus: Dual reporter qHTS for antagonist of Pregnane X Receptor (hPXR) against the NCATS DSHEA and TCM libraries: Fluorescence Readout (AID 1920061). Further: 0% is about no effect. In a few lines:
as §2

Where [16] appears, read: measured here: PEO1 parental Z-AUC.

“And” between values parts separate entries of the source, which are not always exact repeats. Equal values may be shown once. Records with an inconclusive call do not appear. A structure can be active in one record and inactive in another. The source made the active and inactive calls. Unless noted, the call rests on the fitted dose curve; in most records, active means well fitted curve in the direction sought with a large enough effect; inconclusive means small, poorly fitted or top-dose-only effect, or another doubt; inactive means no such curve, though single readings can be large; an effect the other way counts as inactive or inconclusive.

Phospholipid hydroperoxide glutathione peroxidase GPX4 (Homo sapiens), sequence (P36969 whole entry, looked up): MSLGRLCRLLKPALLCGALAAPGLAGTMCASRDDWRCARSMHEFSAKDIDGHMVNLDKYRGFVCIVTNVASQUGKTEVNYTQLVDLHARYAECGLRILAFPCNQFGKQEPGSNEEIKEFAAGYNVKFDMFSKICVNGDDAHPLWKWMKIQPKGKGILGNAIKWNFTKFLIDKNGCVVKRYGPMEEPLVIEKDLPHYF
Glutathione peroxidase 1 (Homo sapiens), sequence (P07203 whole entry, looked up): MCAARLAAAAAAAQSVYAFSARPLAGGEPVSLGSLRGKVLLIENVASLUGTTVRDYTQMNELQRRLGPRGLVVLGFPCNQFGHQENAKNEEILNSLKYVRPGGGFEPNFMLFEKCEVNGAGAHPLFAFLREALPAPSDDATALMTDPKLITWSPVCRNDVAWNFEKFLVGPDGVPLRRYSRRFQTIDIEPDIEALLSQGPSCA
Nuclear receptor subfamily 1 group I member 2 (Homo sapiens), sequence (O75469 whole entry, looked up): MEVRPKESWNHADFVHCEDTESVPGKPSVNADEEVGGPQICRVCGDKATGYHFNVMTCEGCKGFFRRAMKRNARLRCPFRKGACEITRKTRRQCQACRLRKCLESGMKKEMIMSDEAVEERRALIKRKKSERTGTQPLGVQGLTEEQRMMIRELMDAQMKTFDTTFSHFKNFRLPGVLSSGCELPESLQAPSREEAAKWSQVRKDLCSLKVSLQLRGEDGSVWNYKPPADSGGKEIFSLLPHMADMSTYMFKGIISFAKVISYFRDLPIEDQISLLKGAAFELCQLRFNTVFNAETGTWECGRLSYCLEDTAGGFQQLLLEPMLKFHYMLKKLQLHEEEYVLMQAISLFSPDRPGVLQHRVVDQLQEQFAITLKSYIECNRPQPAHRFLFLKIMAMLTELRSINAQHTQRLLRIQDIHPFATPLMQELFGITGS
Nuclear receptor subfamily 1 group I member 3 (Homo sapiens), sequence (Q14994 whole entry, looked up): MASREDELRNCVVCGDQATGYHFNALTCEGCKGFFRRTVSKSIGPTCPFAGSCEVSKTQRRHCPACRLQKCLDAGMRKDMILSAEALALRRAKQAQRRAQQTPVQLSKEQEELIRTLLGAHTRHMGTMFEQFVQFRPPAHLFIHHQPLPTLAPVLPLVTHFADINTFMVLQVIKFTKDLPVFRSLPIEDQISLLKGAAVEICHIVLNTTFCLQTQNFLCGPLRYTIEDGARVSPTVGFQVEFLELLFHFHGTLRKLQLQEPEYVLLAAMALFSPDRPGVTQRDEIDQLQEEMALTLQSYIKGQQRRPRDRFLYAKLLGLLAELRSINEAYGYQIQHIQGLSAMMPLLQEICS
Cytochrome P450 1A2 (Homo sapiens), sequence (P05177 whole entry, looked up): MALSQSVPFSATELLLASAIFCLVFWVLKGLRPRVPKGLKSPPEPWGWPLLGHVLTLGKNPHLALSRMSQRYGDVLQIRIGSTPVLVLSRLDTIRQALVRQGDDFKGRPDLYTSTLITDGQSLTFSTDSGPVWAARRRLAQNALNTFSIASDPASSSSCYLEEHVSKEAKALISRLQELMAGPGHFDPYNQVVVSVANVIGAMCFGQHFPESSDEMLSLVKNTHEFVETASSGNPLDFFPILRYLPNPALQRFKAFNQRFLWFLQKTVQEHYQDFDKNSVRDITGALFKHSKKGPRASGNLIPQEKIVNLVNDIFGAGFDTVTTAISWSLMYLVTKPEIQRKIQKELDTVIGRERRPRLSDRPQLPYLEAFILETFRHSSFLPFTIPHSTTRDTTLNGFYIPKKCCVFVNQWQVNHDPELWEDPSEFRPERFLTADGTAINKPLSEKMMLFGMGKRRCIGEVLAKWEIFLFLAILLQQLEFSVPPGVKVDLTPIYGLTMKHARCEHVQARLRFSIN
Cytochrome P450 2C9 (Homo sapiens), sequence (P11712 whole entry, looked up, canonical isoform): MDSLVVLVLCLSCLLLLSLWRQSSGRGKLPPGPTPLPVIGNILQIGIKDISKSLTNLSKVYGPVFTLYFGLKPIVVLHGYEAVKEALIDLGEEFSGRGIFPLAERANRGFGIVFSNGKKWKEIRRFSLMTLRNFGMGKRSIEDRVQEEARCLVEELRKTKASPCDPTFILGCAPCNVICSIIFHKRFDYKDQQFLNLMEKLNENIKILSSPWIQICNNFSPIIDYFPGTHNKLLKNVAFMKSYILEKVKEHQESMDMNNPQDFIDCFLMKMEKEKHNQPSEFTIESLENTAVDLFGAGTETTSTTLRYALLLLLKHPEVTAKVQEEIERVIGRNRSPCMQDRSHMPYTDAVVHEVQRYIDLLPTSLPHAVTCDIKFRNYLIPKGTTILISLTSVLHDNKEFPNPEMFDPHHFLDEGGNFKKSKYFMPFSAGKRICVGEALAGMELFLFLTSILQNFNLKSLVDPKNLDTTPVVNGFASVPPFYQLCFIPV
Cytochrome P450 2D6 (Homo sapiens), sequence (P10635 whole entry, looked up): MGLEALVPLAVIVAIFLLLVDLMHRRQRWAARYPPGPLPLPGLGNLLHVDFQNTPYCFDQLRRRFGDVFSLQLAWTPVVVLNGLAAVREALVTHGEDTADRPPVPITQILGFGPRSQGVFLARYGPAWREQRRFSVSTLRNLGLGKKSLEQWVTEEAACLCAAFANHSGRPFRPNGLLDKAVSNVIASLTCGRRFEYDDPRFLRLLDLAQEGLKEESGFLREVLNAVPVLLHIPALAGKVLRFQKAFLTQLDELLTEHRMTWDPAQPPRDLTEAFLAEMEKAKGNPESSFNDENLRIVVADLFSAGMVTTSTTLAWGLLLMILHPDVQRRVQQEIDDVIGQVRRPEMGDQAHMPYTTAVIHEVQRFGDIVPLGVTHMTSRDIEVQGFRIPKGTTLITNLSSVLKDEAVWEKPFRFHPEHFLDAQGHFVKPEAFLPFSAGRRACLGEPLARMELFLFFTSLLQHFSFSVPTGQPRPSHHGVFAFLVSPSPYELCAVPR

Take Ac-PHSCN-NH2: the Potency in experiment [1] is 23.5 µM (active). Moreover, in experiment [2], the Potency entry is “inactive”. Further, the values for the Z-AUC in experiment [3], in experiment [3] (setting [16]) and in [3] (measured here: PEO4 Z-AUC) were -0.465 (inactive), 0.449 and 0.654, respectively.

As to `Nc1nc(-c2nn(Cc3ccccc3F)c3ncccc23)ncc1C1CC1`, the Potency in experiment [4] and in experiment [1] was 1.18 µM (active) each time. For the same compound, the Potency result in experiment [5] and in experiment [2] was “inactive” in each case. For the same compound, the Z-AUC is 1.67 (inactive) in experiment [3], 0.865 in experiment [3] (setting [16]) and 1.09 in experiment [3] (measured here: PEO4 Z-AUC).

Regarding `C=CCN(/C=C1\C(=O)O[C@@H](COC)[C@]2(C)C1=C(O)C(=O)C1=C2[C@@H](OC(C)=O)C[C@]2(C)C(=O)CC[C@H]12)CC=C`, the Potency is 10.5 µM (active) in experiment [4] and 8.33 µM (active) in [1]. The Potency result in experiment [5] and in experiment [2] was “inactive” throughout. The Z-AUC in [3] was -0.265 (inactive); in [3] (setting [16]) it was 0.0227; in experiment [3] (measured here: PEO4 Z-AUC), 0.306.

In the case of `O=c1c(-c2ccc(O)cc2)coc2c([C@@H]3O[C@H](CO)[C@@H](O)[C@H](O)[C@H]3O)c(O)ccc12`, the Potency entry in [4] and in experiment [1] was “inactive” each time. Also, the Z-AUC is 1.23 (inactive) in experiment [3], 1.96 in experiment [3] (setting [16]) and 1.37 in experiment [3] (measured here: PEO4 Z-AUC).

For the compound `COC(=O)/C=C/C(=O)OC`, the Potency entry in [4], in [1], in [5] and in experiment [2] was “inactive” throughout. The figures for the Z-AUC in experiment [3], in experiment [3] (setting [16]) and in experiment [3] (measured here: PEO4 Z-AUC) were -0.0504 (inactive), 0.852 and 0.675, respectively.

As for `CNS(=O)(=O)Nc1nccc(Cc2c(C)c3ccc(Oc4ncccn4)cc3oc2=O)c1F`, the Potency entry in experiment [5] and in experiment [2] was “inactive” each time. In addition, the Potency in experiment [3] was 2.75 µM (active). In addition, the Z-AUC in [3] (setting [16]) was -1.08; in experiment [3] (measured here: PEO4 Z-AUC) it was -1.84.

Take `CC1(C)S[C@H]2[C@H](NC(=O)[C@@H](N)c3ccc(O)cc3)C(=O)N2[C@H]1C(=O)O`: the Potency entry in experiment [4], in experiment [1], in experiment [5] and in experiment [2] was “inactive” throughout. Also, the Z-AUC was -0.122 (inactive) in experiment [3], 0.11 in experiment [3] (setting [16]) and 0.161 in experiment [3] (measured here: PEO4 Z-AUC).

With `C=C1/C(=C/C=C2\CCCC3(C)[C@@H]([C@H](C)/C=C/C=C/C(O)(CC)CC)CC[C@@H]23)C[C@@H](O)C[C@@H]1O` (stereo not given in full), the Potency in experiment [1] was 18.6 µM (active); in experiment [2], “inactive and 15.8 µM (active)”. For the same compound, in [5], the Potency entry was “inactive”. Further, the Z-AUC is -0.128 (inactive) in [3], -0.195 in experiment [3] (setting [16]) and -0.444 in experiment [3] (measured here: PEO4 Z-AUC).

Turning to `C[C@H]1[C@H](C)CC[C@]2(C(=O)O)CC[C@]3(C)C(=CC[C@@H]4[C@@]5(C)CC[C@H](O)C(C)(C)[C@@H]5CC[C@]43C)[C@H]12`, the Potency result in experiment [4], in [1], in [2], in experiment [10] and in [11] was “inactive” each time. Moreover, the compound was called inactive in [6], in experiment [7], in [8], in [9], in experiment [13] and in experiment [14]. For the same compound, in experiment [15], the compound was called inactive. Besides, the Potency in experiment [12] is 3.55 µM (active). The Z-AUC in experiment [3] was 0.556 (inactive); in experiment [3] (setting [16]), 0.879; in experiment [3] (measured here: PEO4 Z-AUC), 0.501.

The values are drawn from PubChem BioAssay (NCATS).
